Laboratory results reported in PubChem BioAssay AID1347145 (National Center for Advancing Translational Sciences (NCATS), 2019).
Results filed as inconclusive are left out. A call without a number means that no potency is given here. A number with no mark means an inactive call. The source made the active and inactive calls. The call rests on the fitted dose curve; in most records, active means well fitted inhibition curve with a large enough effect; inconclusive means small, poorly fitted or top-dose-only effect; inactive means no such curve, though single readings can be large or run the other way.

Each compound was assayed against N-terminal Xaa-Pro-Lys N-methyltransferase 1 (Homo sapiens) (UniProt Q9BV86) (assay: qHTS Assay for Inhibitors of N-terminal methyltransferase 1 (NTMT1): MTaseGlo Assay Confirmatory Screen, Round 1). Conditions: Recombinant NTMT1, MTase-Glo SAH luminescence; series mostly up to 57.1 µM.
In short: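 Luminescence from MTase-Glo conversion of SAH to ATP measured activity after a 30 min RT reaction with 1 µM SPKRIA substrate, 100 µM SAM and 125 nM enzyme. Normalization used no-enzyme and DMSO controls, followed by Hill fitting.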
Potency means the concentration at half of the fitted maximal effect.

Sequence of N-terminal Xaa-Pro-Lys N-methyltransferase 1 (Homo sapiens) (Q9BV86 whole entry, looked up): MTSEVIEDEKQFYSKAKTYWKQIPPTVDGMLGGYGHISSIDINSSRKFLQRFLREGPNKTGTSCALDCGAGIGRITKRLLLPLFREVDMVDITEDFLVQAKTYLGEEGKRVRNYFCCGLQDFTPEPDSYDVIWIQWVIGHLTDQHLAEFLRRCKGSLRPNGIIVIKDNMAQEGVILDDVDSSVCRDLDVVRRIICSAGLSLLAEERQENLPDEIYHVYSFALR

Row | Structure (SMILES) | Potency | activity change, negative = inhibition
1 | COc1cc2c(NC3CCN(C)CC3)nc(N3CCCCC3)nc2cc1OCCCN(C)C | inactive | 
2 | COc1cc2nc(N3CCN(C)CC3)nc(NCCN(C)C)c2cc1OC | inactive | 
3 | O=c1[nH]cnc2c1ncn2C1O[C@H](CO)[C@@H](O)[C@H]1O (some centres not stated) | inactive | 
4 | Nc1nc2c([nH]c(=O)n2[C@@H]2O[C@H](CO)[C@@H](O)[C@H]2O)c(=O)[nH]1 |  | -0.0532% [at 6.33 µM]
5 | COc1cc2nc(N3CCCN(C)CC3)nc(NC3CCN(C)CC3)c2cc1OC | inactive | 
6 | Nc1ncnc2c1ncn2[C@@H]1O[C@H](C(=O)NC2CC2)[C@@H](O)[C@H]1O | inactive | 
7 | CNC(=O)c1cnn(-c2nc(N)c3ncn([C@@H]4O[C@H](CO)[C@@H](O)[C@H]4O)c3n2)c1 | inactive | 
8 | C[C@H](Cc1ccccc1)Nc1ncnc2c1ncn2[C@@H]1O[C@H](CO)C(O)[C@H]1O (some centres not stated) | inactive | 
9 | CSc1ncnc2c1ncn2C1OC(CO)C(O)C1O (configuration not stated) | 30.6 µM (active) | 
10 | Nc1nc(Cl)nc2c1ncn2[C@@H]1O[C@H](CO)[C@@H](O)[C@@H]1F | inactive | 
11 | CNC(=O)[C@H]1O[C@H](n2cnc3c(NCc4cccc(I)c4)nc(Cl)nc32)[C@@H](O)[C@@H]1O | inactive | 
12 | COc1cc2nc(N3CCN(C)CC3)nc(NC3CCN(Cc4ccccc4)CC3)c2cc1OC | inactive | 
13 | Nc1ncnc2c1ncn2[C@H]1O[C@@H](CSCC[C@@H](N)C(=O)O)[C@H](O)[C@@H]1O | inactive | 
14 | C[C@H](Cc1ccccc1)Nc1ncnc2c1ncn2[C@@H]1O[C@H](CO)[C@@H](O)[C@H]1O | inactive | 
15 | Nc1ncnc2c1nc(Br)n2C1CC(O)C(CO)O1 (configuration not stated) | inactive | 
16 | COc1cc2nc(NC3CCN(C)CC3)nc(NC3CCN(C)CC3)c2cc1OC | inactive | 
17 | COc1cc2nc(N3CCCN(C)CC3)nc(N3CCN(C)CC3)c2cc1OC | inactive | 
18 | OC[C@H]1O[C@@H](n2cnc3c(NC4CCCC4)ncnc32)[C@H](O)C1O (some centres not stated) | inactive | 
19 | Nc1nc(Cl)nc2c1ncn2[C@@H]1O[C@H](COP(=O)(O)OP(=O)(O)OP(=O)(O)O)C(O)[C@H]1O (some centres not stated) | inactive | 

Row | Structure (SMILES) | Potency | activity change, negative = inhibition
20 | COc1cc2nc(N3CCN(C)CC3)nc(NCCC3CC3)c2cc1OC | inactive | 
21 | C[S+](CC[C@H](N)C(=O)O)C[C@H]1O[C@@H](n2cnc3c(N)ncnc32)[C@H](O)[C@@H]1O (some centres not stated) | inactive | 
22 | COc1cc2c(NC3CCN(C)CC3)nc(N3CCCN(C)CC3)nc2cc1OCCCN1CCCC1 | inactive | 
23 | COc1cc2nc(NC3CCN(C)CC3)nc(N3CCCN(C)CC3)c2cc1OC | inactive | 
24 | COc1cc2c(NC3CCN(C(C)C)CC3)nc(N3CCCN(C)CC3)nc2cc1OCCOCCN1CCCC1 | inactive | 
25 | CCNc1nc(N2CCCN(C)CC2)nc2cc(OC)c(OC)cc12 | inactive | 
26 | NC(=O)c1ccc[n+]([C@@H]2O[C@H](COP(=O)([O-])OP(=O)(O)OC[C@H]3O[C@@H](n4cnc5c(N)ncnc54)[C@H](O)[C@@H]3O)[C@@H](O)[C@H]2O)c1 | inactive | 
27 | CNc1ncnc2c1ncn2[C@@H]1O[C@H](CO)C(O)[C@H]1O (some centres not stated) | inactive | 
28 | COc1cc2c(NC3CCN(CC4CCCCC4)CC3)nc(N3CCCCC3)nc2cc1OCCCN1CCCCC1 | inactive | 
29 | COc1cc2nc(N3CCCN(C)CC3)nc(NC3CC3)c2cc1OC | inactive | 
30 | CNc1ncnc2c1ncn2[C@@H]1O[C@H](COP(=O)(O)O)[C@@H](O)[C@H]1O | inactive | 
31 | COc1cc2c(NC3CCN(C)CC3)nc(N3CCCN(C)CC3)nc2cc1OCCOCCN1CCCC1 | inactive | 
32 | CCCN(C)CCCOc1cc2nc(N3CCCN(C)CC3)nc(NC3CCN(C)CC3)c2cc1OC | inactive | 
33 | COc1cc2c(NC3CCN(C(C)C)CC3)nc(N3CCCN(C)CC3)nc2cc1OCCOCCN(C)C | inactive | 
34 | Nc1ncnc2c1[nH]c(=S)n2C1OC(CO)C(O)C1O (configuration not stated) | inactive | 
35 | Nc1ncnc2c1[nH]c(=O)n2C1CC(O)C(CO)O1 (configuration not stated) | inactive | 
36 | OC[C@@H]1O[C@@H](n2cnc3c(NCc4ccco4)ncnc32)[C@H](O)[C@H]1O | inactive | 
37 | Nc1nc(Nc2ccccc2)nc2c1ncn2[C@@H]1O[C@H](CO)C(O)[C@H]1O (some centres not stated) | inactive | 
